FMDV antiviral – foot and mouth disease virus antiviral activity. Potency, µM (top dose mostly 57.9 µM), for the others: at the highest dose activity change, negative = inhibition, usual class: inhibitors. actives 1.2% (n = 410,000). AID 1159524. FMDV antiviral cell-based qHTS; calls by dose curve; tested in HEK293T cells; further: read-out not given here; potency means the concentration at half of the fitted maximal effect; nearly all actives have a fitted effect of over 45% in size
Sm TGR inh – inhibitors of Schistosoma mansoni thioredoxin glutathione reductase. purified TGR, DTNB reduction, TNB absorbance 405 nm. actives 3% (n = 360,000). Potency, µM (doses to about 114 µM), without a hit: at the top dose activity change, negative = inhibition, hits mostly inhibitors. Q962Y6; further: potency means the concentration at half of the fitted maximal effect; nearly all actives have a fitted effect of over 60% in size
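Kinetic colorimetric format: TGR-catalysed, NADPH-driven DTNB reduction monitored via TNB absorbance. Enzyme dispensed at 20 nM; compound exposure 15 min at room temperature before reaction start.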
Giardia FBPA inh – inhibitors of Giardia lamblia fructose-1,6-bisphosphate aldolase. purified Giardia FBPA. Potency, µM (highest dose often 59.6 µM), without a hit: top-dose activity, negative = inhibition, hits mostly inhibitors. actives 0.71% (n = 290,000); further: potency means the concentration at half of the fitted maximal effect; nearly all actives have a fitted effect of over 55% in size
Target sequence (A8B2U2 whole entry, looked up): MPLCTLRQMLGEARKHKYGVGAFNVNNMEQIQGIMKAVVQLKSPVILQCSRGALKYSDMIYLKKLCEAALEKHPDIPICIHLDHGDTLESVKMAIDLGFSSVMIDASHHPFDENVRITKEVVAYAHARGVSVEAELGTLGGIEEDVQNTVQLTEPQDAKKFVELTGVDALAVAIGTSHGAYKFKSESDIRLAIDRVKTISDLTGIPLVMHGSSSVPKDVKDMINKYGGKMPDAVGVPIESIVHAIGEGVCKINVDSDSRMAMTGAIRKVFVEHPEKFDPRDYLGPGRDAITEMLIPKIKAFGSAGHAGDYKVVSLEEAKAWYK
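Giardia FBPA (40 nM reagent) was preincubated 10 min at RT with compound (up to 57.5 uM final), then substrate plus GAPDH/TPI/NAD/arsenate coupling system with diaphorase/resazurin was added; resorufin fluorescence (525/598 nm) was read after 20 min.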
RE007 growth inh – less growth of the S. pombe RE007 Vpr strain; actives 0.21% (n = 360,000); S. pombe RE007 Vpr strain, BacTiter-Glo ATP luminescence, 24 h; Potency, µM (titrated, usually from 92.2 µM), without a hit: at the top dose activity change, negative = less growth, most hits filed as inhibitors; active means well fitted falling curve with a large enough effect; inconclusive means small, poorly fitted or top-dose-only effect; inactive means no such curve, though single readings can be large or run the other way; further: potency means the concentration at half of the fitted maximal effect; nearly all actives have a fitted effect of over 50% in size
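Fission yeast RE007 carrying one integrated HIV-1 vpr copy, seeded at OD 0.01 in PMG+AL medium with 23 nL pinned compound. Grown 24 h at 30 degrees; viability read by BacTiter-Glo luminescence after 5 min.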
TbPYK inhibitor – blocks Trypanosoma brucei pyruvate kinase | TbPYK enzyme, Kinase-Glo Plus ATP luminescence, 45 min | actives 0.12% (n = 410,000) | Q57TT1 | AID 624173 | Potency, µM (doses to about 76.8 µM), for inactives: top-dose activity, negative = inhibition, actives largely listed as inhibitors; further: potency means the concentration at half of the fitted maximal effect; nearly all actives have a fitted effect of over 50% in size
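Screened from lowest to highest concentration, compounds were pinned into TbPYK/substrate mixtures, and ADP (130 uM final) was added. Plates sat at room temperature for 45 min prior to Kinase-Glo Plus detection by luminescence.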
HCMV antiviral – inhibitors of human cytomegalovirus; HFF cells, HCMV-luciferase reporter, 72 h; hits give low values; activity change, negative = inhibition, % at 57.5 µM; actives 4.5% (n = 410,000); in the data active means activity change below about -60%; inconclusive means no clear call, values can overlap the other calls; inactive means above about -39%
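Two-dose cell screen: HFF monolayers treated with compounds and infected with luciferase-expressing HCMV at 1 PFU/cell, 72 h at 37C, then lysed for luciferase measurement.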
Numbers without * were called inactive; ? = inconclusive; · = no result given; + = active, no number; [ ] = another dose, or the depositor's remark. An excerpt weighted towards active compounds, which were near 7.7% of everything screened. Unless noted, the call rests on the fitted dose curve; in most records, active means well fitted curve in the direction sought with a large enough effect; inconclusive means small, poorly fitted or top-dose-only effect, or another doubt; inactive means no such curve, though single readings can be large; an effect the other way counts as inactive or inconclusive. On the % scale 0 is the no-effect control and ±100 the full control effect.

SMILES	FMDV antiviral	Sm TGR inh	Giardia FBPA inh	RE007 growth inh	TbPYK inhibitor	HCMV antiviral
CCOC(=O)c1ccc(NC(=O)Cn2cnc3sc(C(=O)OCC)c(C)c3c2=O)cc1	9.9%	6.1%	·	·	-2.9%	-11.4
O=c1c(C(c2ccc(O)cc2)c2c(O)nc3n(c2=O)CCCS3)c(O)nc2n1CCCS2	-1.5%	56.2µM*	-7.2%	2.7%	-16.1%	1.8
N#Cc1cn(C2OC(CO)C(O)C2O)c2ncnc(N)c12 (stereo unspecified)	14.3%	·	·	-1.5%	-1.9%	-99.9*
O=C(CN(C(=O)CCC(=O)Nc1nccs1)c1cccc(F)c1)NCCc1ccccc1	-3.9%	0.7%	11.9%	-19.6%	2.2%	-88.3*
O=C(CSc1nc2ccccc2c2nc(-c3ccccc3)nn12)Nc1ccc(F)cc1	13.7%	4.6%	·	·	-6.4%[15.4 µM]	+
Cn1nnc(NC(=O)c2ccccc2)n1	3.6%	-0.5%	4.4%	1.1%	6.5%	-24.2
CCC(=O)N[C@@H]1c2ccccc2C2(CCN(Cc3[nH]c4c(Cl)cccc4c3C)CC2)[C@H]1OC	-12.6%	·	·	·	·	·
COc1ccc(N2CC(NC(=O)CCCc3ccccc3)CC2=O)cc1 (stereo unspecified)	-14.9%	6.8%	·	·	-10.7%	9.1
COc1ccc(Nc2ncc3c(n2)CC(c2ccccc2)CC3=O)cc1 (stereo unspecified)	-15.8%	1.6%	-1.6%	19.0%	-5.5%	-9.5
Cc1cc(C)cc(NC(=O)c2cc(S(=O)(=O)NCCC3=CCCCC3)ccc2F)c1	3.3%	0.4%	·	·	-6.2%	-14.1
O=C(CCN1C(=O)/C(=C/c2ccccc2Cl)SC1=S)NCCc1ccc(O)cc1	-4.5%	-5.4%	-7.6%	1.8%	-6.7%	-101.5*
c1cncc(-c2nc(-c3ccco3)cs2)c1	36.9%	7.94µM*	-16.1%	6.2%	?	5.6
Cc1ccc(S(=O)(=O)NC(=O)Nc2ccc(N(C)C)cc2)cc1	23.6%	50.1µM*	·	-24.0%	-28.7%	-17.9
Cc1ccc(OCC(=O)Nc2ccc(S(=O)(=O)Nc3onc(C)c3C)cc2)cc1	2.5%	89.1µM*	21.7%	-7.1%	-2.6%	9.8
COC(=O)[C@H]1C[C@H]2CC[C@H](O)C[C@H]2N1Cc1c(F)cccc1Cl	·	·	-5.8%	·	·	·
O=C(Cc1ccc(Cl)cc1)NC1CCCCCC1	45.1%	3.2%	5.2%	6.7%	-3.3%	13.5
CCc1cc(=O)oc2c3c(c(Cl)cc12)OCN(Cc1cccc(OC)c1)C3	15.7%	-28.6%	·	·	5.0%	5.0
Cc1onc(-c2c(F)cccc2Cl)c1C(=O)N1CCCc2ccccc21	-16.5%	-31.5%	-7.8%	-19.5%	7.08µM*	-0.3
COc1ccccc1NC(=O)N(Cc1ccco1)Cc1cc2c(C)ccc(C)c2[nH]c1=O	-19.6%	31.6µM*	2.9%	-7.4%	1.4%	35.9
O=C(N=c1ccn(-c2nc3ccccc3nc2NS(=O)(=O)c2ccccc2)cc1)c1cccs1	0.4%	-10.2%	-4.3%	-0.8%	-1.7%	-12.3
CN1CCc2c(sc3c2c(=O)n(-c2ccccc2)c2nnc(SCc4ccccc4)n32)C1	-2.2%	?	-7.5%	4.1%	31.6µM*	-13.3
CC(C)(C)c1ccc(C(=O)Nc2cc(-c3ccccc3)nn2-c2ccccc2)cc1	-4.8%	0.0%	·	·	-1.4%	0.7
Cc1ccc2nc(Cl)c(C3CC(c4ccco4)=NN3S(C)(=O)=O)cc2c1 (stereo unspecified)	41.5%	14.1µM*	-0.2%	25.5%	-7.9%	0.0
Cc1ccc2cc(C3CC(c4ccco4)=NN3S(=O)(=O)c3ccccc3)c(Cl)nc2c1 (stereo unspecified)	-10.6%	-23.1%	-6.5%	34.5%	0.7%	-80.2*
Cc1cc(C)n(-c2nc3ccccc3c(=O)n2OCC#N)n1	-15.5%	5.5%	8.5%	?	-5.9%	-88.9*
SMILES	FMDV antiviral	Sm TGR inh	Giardia FBPA inh	RE007 growth inh	TbPYK inhibitor	HCMV antiviral
COc1ccc(-c2nc3ccc(Br)cn3c2Cc2ccccc2)cc1OC	-3.2%	·	·	5.5%	0.8%	-65.1*
Nc1ccn(C2OC(CCl)C(O)C2O)c(=O)n1 (stereo unspecified)	-8.6%	·	·	8.8%	-5.4%	-60.7*
O=C(N/N=C/c1ccc(-c2cccc(C(F)(F)F)c2)o1)c1ccccc1Br	·	-0.7%	0.4%	-14.6%	2.4%	-62.0*
Cc1ccc2ncc3c(-c4ccc(F)cc4)nn(-c4cccc(F)c4)c3c2c1	-16.7%	-2.7%	·	·	-1.6%	11.9
COc1cc(N=Nc2ccc(C)cc2S(N)(=O)=O)c(C)cc1N	44.6%	·	·	6.3%	0.1%	179.0
COc1ccc(OC)c(NC(=O)CN2C(=O)CC(c3ccco3)Sc3ccccc32)c1 (stereo unspecified)	-9.0%	2.0%	·	·	-1.8%	-10.5
O=C1c2ccccc2C(=O)N1CCCCSc1nc2ccccc2c(=O)n1CCCN1CCOCC1	-19.0%	14.3%	0.8%	9.9%	2.6%	-103.7*
CCOC(=O)C(C)/C(C)=N/NC(=O)c1cc2ccccc2cc1O (stereo unspecified)	-13.9%	-9.9%	-20.4%	14.8%	-10.2%	-74.0*
C=CCNC(=O)C1CCC(CNc2nc(=S)[nH]c3ccccc23)CC1 (stereo unspecified)	-2.3%	-16.9%	4.3%	-8.7%	5.8%	-38.9
CCCCN(C)C(=O)c1sc(=O)n(Cc2ccccc2F)c1C	-6.5%	·	·	-4.1%[18.4 µM]	-3.1%	-26.6
COc1ccccc1CNc1cc(-c2ccccc2Cl)ncn1	-7.9%	·	-0.6%	·	·	·
COC(=O)C1=C(C)N(Cc2ccccc2)C(=NCc2ccc(OC)cc2)N[C@H]1c1ccccc1	0.0%	-28.0%	-7.8%	-15.6%	-1.4%	-36.9
CCCN1CCc2cccc3c2[C@H]1Cc1ccc(O)c(O)c1-3	-20.5%	·	·	-21.8%[18.4 µM]	-23.3%	·
CC(=NNC(=S)N1CC2CCC(CC2)C1)c1cnccn1	-16.6%	·	·	?	-22.3%	-95.8*
CCOc1ccc(NCc2cccn2-c2nnc(N3CCC(C(=O)NCc4ccc(C)cc4)CC3)s2)cc1	?	-0.8%	·	·	-1.5%	-75.6*
C(=C\c1ccco1)/c1ccc2ccccc2n1	-68.8%	7.94µM*	-20.4%	?	?	190.6
O=C(N/N=C/c1c(Cl)cccc1Cl)c1cccc(F)c1	59.0%	35.5µM*	4.2%	-10.4%	-15.7%	-11.0
CN(Cc1ccon1)C(=O)c1cnn(-c2ncc3c(n2)-c2ccccc2CCC3)c1C1CC1	20.0%	·	·	·	·	·
COc1ccc(-c2c(C)nn3c(-c4ccccc4)cc(-c4ccccc4)nc23)cc1	-18.4%	-3.7%	·	·	-2.8%	-8.1
